Bioassay records (PubChem BioAssay)
VCAM1 TNFa inh – inhibitors of TNFa-induced VCAM1 expression, primary screen, imaging, HUVEC, TNFa stimulus, immunofluorescence; HUVEC TNFa-induced VCAM-1 immunofluorescence, high-content imaging; inhibition, % at 2 µM; 95,000 compounds, 0.48% hits; AID 802, 2007;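 active = inhibition above the batch mean plus 3 SD, with images confirmed as a hit by eye, cut at about 37% in these data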;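 note: 0% = TNF-stimulated DMSO wells and 100% = unstimulated control wells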
HUVEC tox TNFa – cytotoxicity in TNFa-stimulated HUVEC, primary screen, cytotoxicity control for VCAM1 expression modulator project, imaging, Hoechst nuclei count | 93,000 compounds, 0.17% hits | HUVEC TNFalpha-stimulated, Hoechst cell count | cell count reduction, % at 2 µM;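 active = cell count reduction exceeding the screen mean by over 5 SD, scaled to untreated wells per plate, cut at about 78% in these data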;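 note: cells counted after 24 h of TNF alpha exposure following the 1 h pretreatment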
F-actin modifier – modifiers of F-actin cytoskeleton organization, primary screen, imaging, HUVEC, phalloidin staining, high-content imaging. HUVEC TNFa F-actin phalloidin imaging. inhibition, % at 2 µM. AID 836, 2007. 91,000 compounds, 0.18% hits;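 active = inhibition above the batch mean plus 3 SD and confirmed as a hit by visual image inspection, cut at about 30% in these data, passing the limit was not always enough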
E-sel TNF inh – E-selectin induction blockers in HUVEC – imaging, immunofluorescence, high content, primary screen; HUVEC TNFa-induced E-selectin immunofluorescence; inhibition, % at 2 µM; 120,000 compounds, 0.71% hits;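 active = inhibition above the batch mean plus 3 SD, and confirmed as a hit on visual image review, cut at about 43% in these data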;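 note: 0% = TNF-stimulated DMSO wells and 100% = unstimulated control wells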
Active calls of the source: *; x = no result shown. Most compounds without a hit are left out; they make up all but 1.2% or so of the library.

SMILES	VCAM1 TNFa inh	HUVEC tox TNFa	F-actin modifier	E-sel TNF inh
O=C(OC1C2CCC1C1CN(CCc3ccccc3)CC12)c1ccccc1 (stereo unspecified)	x	x	x	6
CCOC(=O)c1cnc(-n2nc(C)cc2C)nc1N(C)C	6	-6	-7	x
O=S(=O)(Nc1ccccn1)c1ccc(Cl)c2ccccc12	x	x	x	82*
C=CCn1c(SCC(=O)Nc2ccc(C(=O)OCC)cc2)nnc1-c1sc(N)nc1C	92*	-8	-8	-17
CCOc1ccc(C(F)(F)F)cc1NC(C)=O	2	15	-18	x
Cc1ccc(NC(=S)NCc2ccc3c(c2)cc(C)n3C)c(C)c1	x	x	x	-13
CN(Cc1nc(Cc2cccc(F)c2)no1)CC1CCOCC1	x	x	x	9
Cc1ccc(N2C(=O)[C@@H]3C(C(=O)CCN4C(=O)c5ccccc5C4=O)=NN[C@@H]3C2=O)cc1	x	x	x	65*
CC(C)(C)OC(=O)NNC(=O)NC12CC3CC(CC(C3)C1)C2	x	x	x	66*
Cc1cc(C)nc(SC2=CS(=O)(=O)c3ccccc32)n1	38	-5	-1	-33
COc1ccc(OC)c(NC(=O)Cc2nn(C)c(=O)c3ccccc23)c1	-12	11	-30	-6
CCCCNC(=O)COC(=O)CCC(=O)c1ccc(Cl)cc1	x	x	x	7
Cn1c(CCc2nc3ccccc3[nH]2)nnc1SCC#N	x	x	x	13
O=c1cc(O)n(-c2ccc(F)cc2)c(=S)[nH]1	6	-14	3	71*
c1ccc2c(-c3[nH]ncc3CNCCCn3ncc4ccccc43)cccc2c1	x	x	x	-5
O=C1/C(=C/c2cccs2)SC(=S)N1c1ccccc1	-2	-9	-2	56*
CCNc1ccc(C(=O)OCC(=O)N(Cc2ccccc2)C(C)(C)C)cc1[N+](=O)[O-]	x	x	x	-11
O=[N+]([O-])c1ccc(N2CCN(S(=O)(=O)Cc3ccccc3)CC2)cc1N1CCOCC1	10	-32	18	19
CCN(Cc1cc2cc(C)ccc2[nH]c1=O)C(=O)c1cccc(OC)c1	90*	82*	-65	x
CCOc1cc(C(=O)Nc2ccc3c4c(cccc24)C(=O)N3CC)cc(OCC)c1OCC	15	6	-18	-19
CCOc1cc(CNc2ccc3c(c2)OCCO3)cc(Br)c1OC	43	37	39*	-34
CN(C)CCNC(=O)/C(=C/c1ccc(-c2ccc(Cl)cc2)o1)NC(=O)c1ccccc1	x	x	x	94*
C[n+]1ccc(/C=C/c2ccc(Br)cc2)cc1	44*	18	x	16
CCOC(=O)C1CCN(C(=O)CNC(=O)OC(C)(C)C)CC1	-4	-18	20	-51
CCOc1cc(C(=O)Nc2cccc3ncccc23)cc(OCC)c1OCC	18	30	53*	x
